Experimental findings from PubChem BioAssay (NCATS) are described below.

A number with no mark means an inactive call. Inconclusive results are not listed. Activity calls are given as the source filed them. Unless noted, calls follow the shape of the dose curve; as a rule, active = well fitted curve in either direction with a large enough effect (not every such curve was filed as active); inconclusive = small, poorly fitted or top-dose-only effect, or another doubt; inactive = flat fitted curve, though single readings scatter. Where only a bound is given, the exact number is not on record here.

The target of assay [1] is Lysosomal acid glucosylceramidase (Homo sapiens) (UniProt P04062). Briefly: Glucocerebrosidase-p2 (AID 348; in the data active = potency below about 10 µM; also: potency is read from the fitted curve at half-maximal effect). The note with it: purified GBA, blue fluorogenic substrate, 40 min. In outline:
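Normal human glucocerebrosidase (0.2 nM) with blue fluorogenic substrate (80 uM final) in citrate/phosphate pH 5.9 with 10mM sodium taurocholate, 0.01% tween-20; 40 min RT, NaOH/glycine stop; fluorescence Ex 365/Em 440; AC50 from a titration from 0.6 nM upwards.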

Assay [2] is described as follows: AP1 Signaling Pathway (AID 357).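 Also: ME-180 reporter cells stimulated with EGF at its EC50 level; % is scaled to controls: 0 for no effect and ±100 for the full control effect.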 The settings on record: ME-180 AP-1-bla reporter, EGF-induced, beta-lactamase ratio, 5 h; at 7.69 µM (top of the series) unless noted. In outline:
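Titration-series screen for positive or negative modulators of EC50 EGF-induced signaling in ME-180 cells carrying an AP-1-driven beta-lactamase reporter. After 5 hours at 37 degrees Celsius, CCF4 460nm/530nm emission ratio gave %Activity; AC50 values derived.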

The nature of assay [3]: Stat Signaling Pathway (AID 446).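 Also: ME-180 cervical cancer cells given 40 pM IL-6 alongside compound; SIE-controlled beta-lactamase reporter measured as 460/530 nm FRET emission ratio; % is scaled to controls: 0 for no effect and ±100 for the full control effect.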 The note with it: ME-180 SIE beta-lactamase reporter, IL-6 stimulated, 5 h; at 7.69 µM (top of the series) unless noted. In outline: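 FRET read-out (405 nm excitation, 460/530 nm emission) of a beta-lactamase reporter under a STAT-inducible element in ME-180 cervical carcinoma cells. Cells with compound receive 40 pM IL-6 for 5 h. Values are normalised to AC90 stimulation and AC90 JAK-inhibitor controls.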

The target of assay [4] is Glucocorticoid receptor (Homo sapiens) (UniProt P04150). Briefly: GR-EFC Redistribution (AID 451; calls by dose curve; also: potency is read from the fitted curve at half-maximal effect). The settings on record: CHO-K1 GR-EFC translocation, beta-gal luminescence, 2 h. In outline:
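CHO-K1 cells expressing nuclear EA and GR-ED fragments of b-gal; compounds titrated up to 46 uM final, 2 h at 37 C. GR nuclear translocation read as complemented b-gal luminescence after 1 h RT detection.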

The target of assay [5] is Mitogen-activated protein kinase 10 (Mus musculus) (UniProt Q61831). Briefly: JNK3 AlphaScreen Assay (AID 530).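 Also: kinase came from lysate of stimulated human HepG2 cells; signal reports phosphorylation of biotinylated GST-cJun 1-79 at Ser73 with 10 µM ATP; % is scaled to controls: 0 for no effect and ±100 for the full control effect.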 The note with it: JNK3 lysate, c-Jun phosphorylation; series mostly up to 57.1 µM. In a few lines:
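HepG2 lysate (IL-1b/TNFa pre-activated) + biotin-GST-cJun 1-79 + anti-pSer73 cJun; cpd titration, 15 min RT; ATP 10 uM start; Tris pH 7.6, MgCl2, DTT, vanadate; beads in EDTA buffer; AlphaScreen.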

The target in assay [6] is 3',5'-cyclic-AMP phosphodiesterase 4B (Homo sapiens) (UniProt Q07343). Briefly: qHTS Assay for Inhibitors of PDE-IV (AID 607; active = well fitted activation curve with a large enough effect in the main read-out, with a control signal flat, not every such curve was filed as active; also: % of control where 0% means no effect). The note with it: HEK293 ACTOne CNG channel cells, membrane potential fluorescence; series mostly up to 22.9 µM. In a few lines: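 Cell-based read-out of cAMP via a modified cyclic nucleotide-gated channel and membrane potential dye (535/590 nm) in HEK293 cells expressing PDE4 endogenously. Compounds tested up to 22.9 uM final; 100 uM RO 20-1724 reference.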
3',5'-cyclic-AMP phosphodiesterase 4B (Homo sapiens), sequence (Q07343 whole entry, looked up): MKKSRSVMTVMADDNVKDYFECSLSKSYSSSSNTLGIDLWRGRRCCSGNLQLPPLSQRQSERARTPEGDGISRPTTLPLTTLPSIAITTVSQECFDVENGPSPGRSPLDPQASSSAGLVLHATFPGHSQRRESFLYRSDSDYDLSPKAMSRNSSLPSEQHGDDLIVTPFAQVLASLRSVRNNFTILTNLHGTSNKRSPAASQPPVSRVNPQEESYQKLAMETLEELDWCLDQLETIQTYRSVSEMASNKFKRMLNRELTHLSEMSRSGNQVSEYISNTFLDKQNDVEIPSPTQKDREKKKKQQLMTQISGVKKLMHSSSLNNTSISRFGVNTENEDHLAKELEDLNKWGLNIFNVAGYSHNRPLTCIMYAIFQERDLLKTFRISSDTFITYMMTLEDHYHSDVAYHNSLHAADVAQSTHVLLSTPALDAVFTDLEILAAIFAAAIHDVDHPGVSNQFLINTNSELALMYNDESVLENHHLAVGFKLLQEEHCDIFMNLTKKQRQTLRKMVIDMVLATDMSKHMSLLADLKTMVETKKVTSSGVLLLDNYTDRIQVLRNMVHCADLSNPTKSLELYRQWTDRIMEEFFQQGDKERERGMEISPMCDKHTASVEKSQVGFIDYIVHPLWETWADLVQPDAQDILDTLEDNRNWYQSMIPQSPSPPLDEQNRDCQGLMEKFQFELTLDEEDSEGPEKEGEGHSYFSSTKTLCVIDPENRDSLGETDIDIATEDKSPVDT

Assay [7] in a line: qHTS Assay for Identification of Small Molecule Agonists for Hypoxia Response Element Signaling Pathway (AID 914; active = well fitted activation curve with a large enough effect in the signal ratio, with a control signal flat, not every such curve was filed as active; the % refers to the signal ratio; also: % of control where 0% means no effect). The note with it: ME-180 (cervical carcinoma) HRE-bla reporter, beta-lactamase ratio, CoCl2, 17 h; activation: hits give high values. In outline:
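Compounds in a titration series were added to ME-180 reporter cells alongside an EC50 level of CoCl2. After 17 hours, beta-lactamase activity was read as the 460nm/530nm emission ratio of CCF4, giving AC50 values.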
Background: Quantitative high-throughput screening tests each substance at several concentrations.

Assay [8] in a line: Primary qHTS for small molecule stabilizers of the endoplasmic reticulum resident proteome: Secreted ER Calcium Modulated Protein (SERCaMP) assay (AID 1508630; active = well fitted curve in the direction sought with a large enough effect; an effect the other way counts as inactive or inconclusive; also: % is scaled to controls: 0 for no effect and ±100 for the full control effect). The settings on record: SH-SY5Y GLuc-SERCaMP (Gaussia luciferase released on ER calcium loss) secretion, thapsigargin, luminescence; series mostly up to 38.4 µM. In outline:
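The SH-SY5Y reporter protocol was run at 3 concentrations up to 38.3 uM (primary) or 11 concentrations (follow-up): 16 h compound, 100 nM thapsigargin for 4 h, then extracellular luciferase luminescence.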

Assay [9] has as its target Glucocorticoid receptor (Homo sapiens) (UniProt P04150). Briefly: GR-GFP Redistribution (AID 450;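 active = compounds whose dose series gives a full or clear partial fitted curve of increased nuclear translocation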; also: potency is read from the fitted curve at half-maximal effect). The note with it: U2OS GR-GFP nuclear translocation, laser cytometry, 2 h.
Assay [10] is described as follows: Confirmation and Secondary Assay for Modulators of Hemoglobin Beta Chain Splicing at IVS2 654 locus (AID 910; active = well fitted curve in the direction sought with a large enough effect; an effect the other way counts as inactive or inconclusive;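 also: HeLa cells stably carrying EGFP split by mutant beta-globin IVS2-654 intron; % of control where 0% means no effect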). The note with it: HeLa EGFP-654 splicing reporter, GFP fluorescence, 48 h; series mostly up to 38.3 µM. In outline:
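HeLa cells stably expressing EGFP interrupted by β-globin IVS2-654 intron, seeded overnight in Opti-MEM/2% FCS, then treated 2 days at 37 °C. Restored splicing read as total peak GFP intensity per well by laser scanning cytometry (488 nm excitation, 500–520 nm emission); 500 nM antisense PNA as control.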

Assay [11] in a line: Confirmation and Secondary Assay for Modulators of Hemoglobin Beta Chain Splicing at IVS2 705 locus (AID 930; active = well fitted curve in the direction sought with a large enough effect; an effect the other way counts as inactive or inconclusive;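 also: HeLa cells stably expressing the EGFP-705 splicing reporter; % of control where 0% means no effect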). The note with it: HeLa EGFP-705 splicing reporter, GFP fluorescence, 48 h; series mostly up to 38.3 µM. In outline: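 Assay measures total GFP intensity per well in HeLa EGFP-705 cells after 2 days with compound; mis-splicing normally truncates EGFP, so fluorescence indicates corrected splicing.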

Assay [12] deals with Ubiquitin carboxyl-terminal hydrolase 1 (Homo sapiens) (UniProt O94782). Description: Inhibitors of USP1/UAF1: Pilot qHTS (AID 504865; active = well fitted curve in the direction sought with a large enough effect; an effect the other way counts as inactive or inconclusive;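 also: rhodamine fluorescence freed from ubiquitin-rhodamine substrate followed over time; top concentration of the series differs between compounds; % is scaled to controls: 0 for no effect and ±100 for the full control effect; nearly all actives have a fitted effect of over 35% in size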). The settings on record: purified USP1/UAF1, Ub-rhodamine cleavage fluorescence; series mostly up to 54.9 µM. In a few lines: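 Deubiquitinase activity followed as kinetic rhodamine fluorescence release from 150 nM Ub-Rho. 1 nM USP1/UAF1 with compound, after 15 min room-temperature preincubation, in HEPES pH 7.8 buffer containing TCEP, EDTA, BSA and Tween-20.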
Ubiquitin carboxyl-terminal hydrolase 1 (Homo sapiens), sequence (O94782 whole entry, looked up): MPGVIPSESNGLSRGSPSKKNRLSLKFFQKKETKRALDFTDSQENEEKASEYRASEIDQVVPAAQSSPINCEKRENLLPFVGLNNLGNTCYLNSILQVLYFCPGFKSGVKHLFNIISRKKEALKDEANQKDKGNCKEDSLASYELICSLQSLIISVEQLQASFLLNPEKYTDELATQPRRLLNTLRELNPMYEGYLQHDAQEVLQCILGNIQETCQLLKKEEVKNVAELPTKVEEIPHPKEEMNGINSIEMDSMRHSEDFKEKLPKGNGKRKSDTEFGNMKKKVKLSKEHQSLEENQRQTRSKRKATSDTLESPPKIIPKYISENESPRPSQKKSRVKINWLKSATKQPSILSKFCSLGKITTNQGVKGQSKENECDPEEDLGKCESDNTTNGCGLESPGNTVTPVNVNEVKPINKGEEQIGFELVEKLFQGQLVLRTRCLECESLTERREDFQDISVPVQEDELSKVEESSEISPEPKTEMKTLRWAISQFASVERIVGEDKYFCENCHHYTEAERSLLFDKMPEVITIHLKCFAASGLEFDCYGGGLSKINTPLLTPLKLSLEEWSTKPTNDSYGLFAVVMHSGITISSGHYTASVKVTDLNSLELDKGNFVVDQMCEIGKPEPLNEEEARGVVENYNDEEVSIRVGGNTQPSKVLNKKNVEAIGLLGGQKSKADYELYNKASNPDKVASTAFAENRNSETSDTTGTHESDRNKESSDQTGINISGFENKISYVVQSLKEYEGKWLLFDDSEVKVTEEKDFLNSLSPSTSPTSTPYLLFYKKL

The target of assay [13] is Cytochrome P450 3A4 (Homo sapiens) (UniProt P08684). Description: qHTS Assay for Inhibitors and Substrates of Cytochrome P450 3A4 (AID 884; active = well fitted curve in the direction sought with a large enough effect; an effect the other way counts as inactive or inconclusive; also: % is scaled to controls: 0 for no effect and ±100 for the full control effect; nearly all actives have a fitted effect of over 50% in size). The settings on record: recombinant CYP3A4, Luciferin-PPXE luminescence; series mostly up to 57.1 µM. In outline: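 Luminescent readout of luciferin produced by CYP3A4 (20 nM) dealkylation of Luciferin-PPXE, 25 uM (its KM). NADPH-driven reaction ran 60 min at RT after 10 min compound preincubation; data scaled to 57 uM ketoconazole as 100% inhibition.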
Cytochrome P450 3A4 (Homo sapiens), sequence (P08684 whole entry, looked up): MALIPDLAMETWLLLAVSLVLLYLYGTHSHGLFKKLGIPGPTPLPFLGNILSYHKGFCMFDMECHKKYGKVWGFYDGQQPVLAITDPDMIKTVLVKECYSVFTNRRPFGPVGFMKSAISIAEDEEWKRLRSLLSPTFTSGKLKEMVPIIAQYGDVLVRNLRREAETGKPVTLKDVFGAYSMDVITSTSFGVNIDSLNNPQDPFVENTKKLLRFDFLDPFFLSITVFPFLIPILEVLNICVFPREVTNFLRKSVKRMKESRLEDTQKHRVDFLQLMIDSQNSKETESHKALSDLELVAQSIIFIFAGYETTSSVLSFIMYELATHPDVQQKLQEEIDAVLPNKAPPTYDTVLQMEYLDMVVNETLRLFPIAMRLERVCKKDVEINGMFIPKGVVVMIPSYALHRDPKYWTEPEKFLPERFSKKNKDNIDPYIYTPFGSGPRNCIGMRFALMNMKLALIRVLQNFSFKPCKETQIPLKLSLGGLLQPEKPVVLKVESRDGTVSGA

For assay [14] the target is unchanged. Description: qHTS Assay for Activators of Cytochrome P450 3A4 (AID 885; active = well fitted curve in the direction sought with a large enough effect; an effect the other way counts as inactive or inconclusive; also: nearly all actives have a fitted effect of over 65% in size; also: potency is read from the fitted curve at half-maximal effect). The settings on record: recombinant CYP3A4, Luciferin-PPXE luminescence, 60 min; series mostly up to 57.1 µM. In outline:
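Luminescent readout of luciferin formed from 25 uM Luciferin-PPXE (KM level) by 20 nM CYP3A4 in 200 mM KPO4, with 60 min NADPH-driven reaction at room temperature after 10 min compound exposure. Ketoconazole (57 uM) defined 100% inhibition.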

Lysosomal acid glucosylceramidase (Homo sapiens), sequence (P04062 whole entry, looked up): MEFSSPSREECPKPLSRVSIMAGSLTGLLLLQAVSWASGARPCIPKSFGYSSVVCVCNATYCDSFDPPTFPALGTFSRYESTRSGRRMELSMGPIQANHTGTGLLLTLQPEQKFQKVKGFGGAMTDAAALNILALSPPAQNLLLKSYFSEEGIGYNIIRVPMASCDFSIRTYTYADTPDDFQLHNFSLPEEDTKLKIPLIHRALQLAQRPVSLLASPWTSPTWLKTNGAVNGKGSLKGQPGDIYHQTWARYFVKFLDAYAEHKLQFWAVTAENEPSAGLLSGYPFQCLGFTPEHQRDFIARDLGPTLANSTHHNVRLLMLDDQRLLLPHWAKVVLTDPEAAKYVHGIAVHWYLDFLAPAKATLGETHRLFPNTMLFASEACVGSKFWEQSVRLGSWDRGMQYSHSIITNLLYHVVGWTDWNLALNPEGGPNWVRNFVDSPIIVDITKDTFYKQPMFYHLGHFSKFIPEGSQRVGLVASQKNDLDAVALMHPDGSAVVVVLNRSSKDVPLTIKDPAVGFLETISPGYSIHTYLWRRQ
Glucocorticoid receptor (Homo sapiens), sequence (P04150 whole entry, looked up, the tested form may be a part): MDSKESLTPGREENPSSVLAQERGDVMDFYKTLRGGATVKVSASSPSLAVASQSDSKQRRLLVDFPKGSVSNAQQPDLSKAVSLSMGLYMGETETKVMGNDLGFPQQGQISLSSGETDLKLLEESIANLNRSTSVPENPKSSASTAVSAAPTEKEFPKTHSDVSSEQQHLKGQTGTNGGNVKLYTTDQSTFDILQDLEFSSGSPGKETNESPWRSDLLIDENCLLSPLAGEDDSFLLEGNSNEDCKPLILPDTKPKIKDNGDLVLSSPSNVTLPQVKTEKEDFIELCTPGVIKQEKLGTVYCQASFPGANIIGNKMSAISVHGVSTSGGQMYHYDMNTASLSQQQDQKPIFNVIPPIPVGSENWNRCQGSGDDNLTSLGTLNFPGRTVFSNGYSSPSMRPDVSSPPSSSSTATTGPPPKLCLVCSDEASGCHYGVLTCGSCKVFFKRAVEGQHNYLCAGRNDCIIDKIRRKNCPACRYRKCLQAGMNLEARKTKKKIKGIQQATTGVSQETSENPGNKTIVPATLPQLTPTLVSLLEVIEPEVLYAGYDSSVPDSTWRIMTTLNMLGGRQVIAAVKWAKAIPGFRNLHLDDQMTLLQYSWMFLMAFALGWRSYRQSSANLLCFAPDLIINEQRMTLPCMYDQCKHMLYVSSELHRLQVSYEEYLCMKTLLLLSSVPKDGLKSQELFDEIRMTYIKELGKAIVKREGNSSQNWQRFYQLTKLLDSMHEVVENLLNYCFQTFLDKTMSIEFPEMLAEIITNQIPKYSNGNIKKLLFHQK

With `O=C(c1cc(C(F)(F)F)cc(C(F)(F)F)c1)N1CCC2(CCCN(c3ccccn3)C2)CC1`, the Potency was above 11.4 µM in assay [1] and above 46 µM in assay [4]. Further, the activity change, negative = inhibition in assay [2] was 10.7%. The activity, negative = inhibition in assay [3] is -14.7%. Moreover, the Potency entry in [5] and in assay [6] was “inactive” in each case. Further, the activation in assay [7] was 2.81%. In addition, in [8], the result was inactive.

In the case of `O=C(Oc1ccccc1)N1CCC[C@@]2(CCN(c3ccccc3)C2)C1`, the Potency in [1] is above 11.4 µM; in assay [4] it was above 46 µM. In [2], the activity change, negative = inhibition was -15.6%. Besides, the activity, negative = inhibition in assay [3] is -1.51%. Besides, the Potency entry in assay [5] and in assay [6] was “inactive” each time. Moreover, in assay [8], the result was inactive.

Consider `N#Cc1cccc(NC(=O)N2CCCC3(CCN(C(=O)c4ccncc4)CC3)C2)c1`, for which the figures for the Potency in assay [1] and in assay [4] were above 11.4 µM and above 46 µM, respectively. Moreover, the activity change, negative = inhibition in assay [2] was -9.49%. The activity, negative = inhibition in [3] is 1.51%. Besides, the Potency entry in assay [5] and in assay [6] was “inactive” throughout. In addition, the activation in [7] was -1.72%. Moreover, the outcome in assay [8] was inactive.

As for `CN(C)Cc1ccccc1-c1cncnc1Nc1ccc(F)cc1`, the Potency in assay [1] is above 11.4 µM; in assay [9], above 46 µM; in assay [4], above 46 µM. Further, the activity change, negative = inhibition in assay [2] was 18.9%. In [3], the activity, negative = inhibition was 15.8%. Also, the Potency entry in assay [5], in assay [6], in assay [10] and in [12] was “inactive” in each case. Further, the call in assay [11] and in assay [8] was inactive.

Turning to `O=C(c1cccc(F)c1)N1CCC2(CC1)CCN(c1ccccn1)CC2`, the Potency is above 11.4 µM in assay [1], above 46 µM in assay [4] and 3.16 µM (active) in assay [14]. Besides, the activity change, negative = inhibition in assay [2] was -6.05%. In assay [3], the activity, negative = inhibition was -4.99%. For the same compound, the Potency entry in assay [5], in assay [6] and in [13] was “inactive” throughout. In addition, in assay [8], the result was inactive.

For `Cn1cccc1C(=O)N1CCC2(CCCN(C(=O)Nc3cccc(C#N)c3)C2)CC1`, the Potency in [1] is above 11.4 µM; in assay [4], above 46 µM. The activity change, negative = inhibition in assay [2] was -6.91%. The activity, negative = inhibition in assay [3] is -16.1%. Further, the Potency result in [5] and in assay [6] was “inactive” throughout. For the same compound, the outcome in assay [8] was inactive.

In the case of `O=C(c1ccncc1)N1CCC2(CCN(Cc3cc(C(F)(F)F)cc(C(F)(F)F)c3)CC2)CC1`, the Potency in assay [1] is above 11.4 µM; in assay [4], above 46 µM. In assay [2], the activity change, negative = inhibition was 2.71%. For the same compound, in assay [3], the activity, negative = inhibition was -0.397%. The Potency result in [5] and in assay [6] was “inactive” in each case. Moreover, in [8], the result was inactive.

Turning to `O=C(c1ccco1)N1CCC2(CC1)CCN(c1ccccn1)CC2`, the Potency in assay [1] is above 11.4 µM; in assay [4], above 46 µM. Moreover, in assay [2], the activity change, negative = inhibition was -7.81%. For the same compound, the activity, negative = inhibition in [3] was -0.852%. The Potency entry in [5], in assay [6] and in assay [13] was “inactive” in each case. The result in assay [8] was inactive.

Turning to `O=C(Oc1ccccc1)N1CCC2(CCCN(c3ccc(-c4ccccc4)cc3)C2)CC1`, the values for the Potency in assay [1] and in [4] were above 11.4 µM and above 46 µM, respectively. In assay [2], the activity change, negative = inhibition is 27%. Also, the activity, negative = inhibition in assay [3] is 6.94%. Also, the Potency result in [5], in [6] and in assay [14] was “inactive” each time. Also, in [8], the outcome was inactive.
